# Reference: publication PMC10726135, “HNF4α isoforms regulate the circadian balance between carbohydrate and lipid metabolism in the liver”
# In all, about 18,000 sequences were measured (“log2 normalized intensity”: median about 0.36, highest 2% from about 7.3 on). Shown is part of a subset that was picked to be rich in the highest values.
# Biological target: T1, HNF4alpha8 (COS-7 nuclear extract) (Homo sapiens, UniProt P41235-5 1-452)
# T1 sequence: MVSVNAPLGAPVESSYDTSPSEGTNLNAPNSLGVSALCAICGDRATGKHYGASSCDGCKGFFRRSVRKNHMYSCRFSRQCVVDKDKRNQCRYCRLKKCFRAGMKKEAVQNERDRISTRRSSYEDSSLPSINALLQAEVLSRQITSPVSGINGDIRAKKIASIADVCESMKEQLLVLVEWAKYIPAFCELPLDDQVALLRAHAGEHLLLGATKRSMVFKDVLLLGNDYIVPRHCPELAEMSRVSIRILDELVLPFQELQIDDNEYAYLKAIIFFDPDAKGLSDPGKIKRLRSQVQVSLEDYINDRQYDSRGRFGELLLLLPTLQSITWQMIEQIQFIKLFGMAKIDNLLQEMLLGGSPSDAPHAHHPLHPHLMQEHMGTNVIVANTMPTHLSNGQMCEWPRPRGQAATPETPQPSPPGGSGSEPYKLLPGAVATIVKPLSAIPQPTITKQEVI
# Test: protein-binding microarray; COS-7 nuclear extract on double-stranded Agilent 4x180k PBM; binding buffer, salt, pH and temperature not given in the material; high values mean tight binding
# Conditions: chain copies: 2; label: 3' end of strand 1 on the slide; dsDNA, one strand shown
# Method in brief: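 Nuclear extracts of COS-7 cells transiently transfected with a human HNF4α isoform were applied to a custom Agilent SurePrint G3 4x180k array bearing ~44,000 double-stranded ~60-nt test sequences, each in quadruplicate. The bound protein was imaged on an Agilent G2565CA scanner at 2-µm resolution. Binding signal is the normalized, background-corrected gProcessedSignal from Agilent software.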
row,Sequence,binding signal
1,CCCGCCTTTGACACAGGCGACCTTCGCTCGGCCTAGGGAGATTAGAGTATCGGTCGA,6.06 log2 normalized intensity
2,CCTAGGTGCTGAAGATGCAACAGTGACCCAGCCTAGGGAGATTAGAGTATCGGTCGA,3.1 log2 normalized intensity
3,CCCTCTGAGTGTTTGACCTTTCACCCAGAAGCCTAGGGAGATTAGAGTATCGGTCGA,7.2 log2 normalized intensity
4,AAAGAGCCATGGACTGCTGACCTTTGAACCGCCTAGGGAGATTAGAGTATCGGTCGA,9.59 log2 normalized intensity
5,TGCATGCAAAAAGGCTGACCTTTGACTCTCGCCTAGGGAGATTAGAGTATCGGTCGA,8.15 log2 normalized intensity
6,GAGAGAGAGAGAGGTGGGCAAAGGTCTCAAGCCTAGGGAGATTAGAGTATCGGTCGA,3.68 log2 normalized intensity
7,TCTTTAAGGACCACATCAAAGGTCATCTCTGCCTAGGGAGATTAGAGTATCGGTCGA,5.09 log2 normalized intensity
8,TGTGATGTGAAGAGTGTGGACTTTCACCTCGCCTAGGGAGATTAGAGTATCGGTCGA,8.92 log2 normalized intensity
9,GATGTTGGGAGGAGTGGACTTTGATCTCAGGCCTAGGGAGATTAGAGTATCGGTCGA,9.38 log2 normalized intensity
10,CTTCAAGTCAGTCAAAATGAATAGTCCTTTGCCTAGGGAGATTAGAGTATCGGTCGA,0.855 log2 normalized intensity
11,GGTGAAGGGGTCACCTCGCTCCCCTCCTGTGCCTAGGGAGATTAGAGTATCGGTCGA,1.02 log2 normalized intensity
12,AAAAAATGGGCAAAGGACAATAATGAATAAGCCTAGGGAGATTAGAGTATCGGTCGA,-0.651 log2 normalized intensity
13,ATCCACCCATCCAAAGGTCAGCAATCTCAAGCCTAGGGAGATTAGAGTATCGGTCGA,3.45 log2 normalized intensity
14,CAGAGACAATGTGAGCAGGTGTGTGGCATCGCCTAGGGAGATTAGAGTATCGGTCGA,0.13 log2 normalized intensity
15,CTCTTTGGTGCAAAGGTCAGGACAAGGCTCGCCTAGGGAGATTAGAGTATCGGTCGA,4.73 log2 normalized intensity
16,AGATTCTGCAAACCTATTAATATATTCATAGCCTAGGGAGATTAGAGTATCGGTCGA,-0.929 log2 normalized intensity
17,TATCAGCTCTCCGTGGACTTTGCCCCCTACGCCTAGGGAGATTAGAGTATCGGTCGA,11.3 log2 normalized intensity
18,AGTGCGATGATCATGGCTCACTGCACCTTGGCCTAGGGAGATTAGAGTATCGGTCGA,0.737 log2 normalized intensity
19,ACTTTGACCTAGAAGCCAGGGACCAGGAAGGCCTAGGGAGATTAGAGTATCGGTCGA,-0.796 log2 normalized intensity
20,TGGACATTGGCCCTTTGACCTTTAATCAAGGCCTAGGGAGATTAGAGTATCGGTCGA,7.21 log2 normalized intensity
21,CCCCCACTGCCTGACCCCAAGTAATAGCCGGCCTAGGGAGATTAGAGTATCGGTCGA,5.69 log2 normalized intensity
22,TAGGGCCTTGCTATGGAGTGGACTTTGGCTGCCTAGGGAGATTAGAGTATCGGTCGA,7.22 log2 normalized intensity

row,Sequence,binding signal
1,ATAAGGGGCAGCAAACCTACCTGAACTTTGGCCTAGGGAGATTAGAGTATCGGTCGA,3.58 log2 normalized intensity
2,CCTTTGAGATAGCTATGATTATCCTTATCTGCCTAGGGAGATTAGAGTATCGGTCGA,-0.293 log2 normalized intensity
3,GACCTGTCTTCCTGGTGACCTTTGTTTGGTGCCTAGGGAGATTAGAGTATCGGTCGA,5.66 log2 normalized intensity
4,CTTTTGAGTTTCTACCATAGACCCTGTTGGGCCTAGGGAGATTAGAGTATCGGTCGA,0.898 log2 normalized intensity
5,TTGAAGAAATGGTGGACTTTGTAGCTCAAAGCCTAGGGAGATTAGAGTATCGGTCGA,4.79 log2 normalized intensity
6,ACTTAAAAGAAGCTACTAGCAAATCTGCCCGCCTAGGGAGATTAGAGTATCGGTCGA,-0.288 log2 normalized intensity
7,GGACAAAGTTCGTGGAAAGTGGAAGAATGGGCCTAGGGAGATTAGAGTATCGGTCGA,0.952 log2 normalized intensity
8,CTTTGATAGCCAAGCCAACCAGGAGAATTTGCCTAGGGAGATTAGAGTATCGGTCGA,2.31 log2 normalized intensity
9,AGCTGGACTTTGAACTTCATGTGTGGTGCAGCCTAGGGAGATTAGAGTATCGGTCGA,6.95 log2 normalized intensity
10,TGCTCTCAGCACACTCTGGTACCATGGATGGCCTAGGGAGATTAGAGTATCGGTCGA,0.953 log2 normalized intensity
11,TTATCATGTGGTATTAACATGTAAATATGAGCCTAGGGAGATTAGAGTATCGGTCGA,1.36 log2 normalized intensity
12,TGCTCATAGCTACGGGTGACCTTGAGCACTGCCTAGGGAGATTAGAGTATCGGTCGA,3.93 log2 normalized intensity
13,GCTAAGAGACAGCTCCACAGCTGGACTTTGGCCTAGGGAGATTAGAGTATCGGTCGA,5.9 log2 normalized intensity
14,GTTGGGCAGAAGGTGTTTCAGATGGACCAAGCCTAGGGAGATTAGAGTATCGGTCGA,1.98 log2 normalized intensity
15,GTGCACTTTGACCCTGCTGTAGTGTGTAAGGCCTAGGGAGATTAGAGTATCGGTCGA,5.69 log2 normalized intensity
16,GAAACCCTAAACCTGCAAACCTTTGACCTTGCCTAGGGAGATTAGAGTATCGGTCGA,5.96 log2 normalized intensity
17,CCCTCGACCTTTGCCCTCCATAAGGGGGAGGCCTAGGGAGATTAGAGTATCGGTCGA,6.74 log2 normalized intensity
18,GGCAGGGCCAGATAAAGCAGGTTGTACCTTGCCTAGGGAGATTAGAGTATCGGTCGA,3.15 log2 normalized intensity
19,CAGTTTGGACTTTGATCCTGATGACTGCAGGCCTAGGGAGATTAGAGTATCGGTCGA,8.17 log2 normalized intensity
20,CACATACACCTGCGTGTACTAAGGTCTTAAGCCTAGGGAGATTAGAGTATCGGTCGA,1.24 log2 normalized intensity
21,GGATAATGATAAAGAGATTGGACTTTGGCCGCCTAGGGAGATTAGAGTATCGGTCGA,9.44 log2 normalized intensity
22,GGTTCAAAGGTCATTTCTGCTTGCAACCAAGCCTAGGGAGATTAGAGTATCGGTCGA,5.81 log2 normalized intensity

row,Sequence,binding signal
1,TTAGCTTCCTCCCTTGGAATGTGACCTTAGGCCTAGGGAGATTAGAGTATCGGTCGA,5.27 log2 normalized intensity
2,ACCACTTTGAAATAGTGACCTCTGCTGGCCGCCTAGGGAGATTAGAGTATCGGTCGA,3.43 log2 normalized intensity
3,GTGCTCCCTCCCCCTGCATGAACCTTTGCTGCCTAGGGAGATTAGAGTATCGGTCGA,3.72 log2 normalized intensity
4,ATGCACGTGCTCCAGGAGGGGAGGAGGGTCGCCTAGGGAGATTAGAGTATCGGTCGA,3.4 log2 normalized intensity
5,TCACCTCGCTCCCCTCCTGTCAGTTTATTTGCCTAGGGAGATTAGAGTATCGGTCGA,2.3 log2 normalized intensity
6,TTCCGCGGACGTGTTCCCACAGTGCCCTCTGCCTAGGGAGATTAGAGTATCGGTCGA,3.77 log2 normalized intensity
7,AAAGGTCACCAGTGAGCCAAGGTACCCTGGGCCTAGGGAGATTAGAGTATCGGTCGA,1.29 log2 normalized intensity
8,CTAAGAGATTTGAATATGTACATGGACTTTGCCTAGGGAGATTAGAGTATCGGTCGA,6.92 log2 normalized intensity
9,GAGGAGTGAGAACAGACAAAATTAAGTGATGCCTAGGGAGATTAGAGTATCGGTCGA,-0.842 log2 normalized intensity
10,ATTGGCCCTTTGACCTTTAATCAAGGGCTGGCCTAGGGAGATTAGAGTATCGGTCGA,5.91 log2 normalized intensity
11,TTTGTCTGTGTAGACTCATCTGGTGTCATTGCCTAGGGAGATTAGAGTATCGGTCGA,1.95 log2 normalized intensity
12,GGTTCCAGCATGGACTTCACAGCCTGTTAGGCCTAGGGAGATTAGAGTATCGGTCGA,0.147 log2 normalized intensity
13,CAAATGAATAATCCCCTCCTGGACTTTGGTGCCTAGGGAGATTAGAGTATCGGTCGA,5.55 log2 normalized intensity
14,GGCTCTCCCGGGGCGGGGGTGACCAGATTAGCCTAGGGAGATTAGAGTATCGGTCGA,1.07 log2 normalized intensity
15,CCATATCACATTTTAAGGTCTGGCATTCTTGCCTAGGGAGATTAGAGTATCGGTCGA,1.1 log2 normalized intensity
16,TGGACTTTGAACCTCTCTTCTTTTTCGTCTGCCTAGGGAGATTAGAGTATCGGTCGA,7.42 log2 normalized intensity
17,CAGTTGACCTTTGAACACCACAAGTTTGAAGCCTAGGGAGATTAGAGTATCGGTCGA,6.74 log2 normalized intensity
18,GCCAGGCAGGACAGTTTTGTGTGTTTAATGGCCTAGGGAGATTAGAGTATCGGTCGA,0.878 log2 normalized intensity
19,GAGTGACCTGGTATTGCAAGTATTTCACCCGCCTAGGGAGATTAGAGTATCGGTCGA,1.59 log2 normalized intensity
20,GTCCCTGGCCCCGGGGCGGGGGCGGGCTGGGCCTAGGGAGATTAGAGTATCGGTCGA,-0.21 log2 normalized intensity
21,TCAGTTGCAGAAAAACAGGTTCTGCAACACGCCTAGGGAGATTAGAGTATCGGTCGA,0.876 log2 normalized intensity
22,ATACCCATTCACATGACCTTTGTCCGTTCCGCCTAGGGAGATTAGAGTATCGGTCGA,7.49 log2 normalized intensity

row,Sequence,binding signal
1,CCGTCCTGTCCTGGACTTTCCTTTGTTGGGGCCTAGGGAGATTAGAGTATCGGTCGA,2.84 log2 normalized intensity
2,CAAAATATCTCACTCCCACACTGGTAACCTGCCTAGGGAGATTAGAGTATCGGTCGA,0.32 log2 normalized intensity
3,CTTTGAAATGTCCTGAGTGATTGTAGTGTCGCCTAGGGAGATTAGAGTATCGGTCGA,1.86 log2 normalized intensity
4,GAGATGAGGCTCAGACCTGACCTTTGGATTGCCTAGGGAGATTAGAGTATCGGTCGA,8.85 log2 normalized intensity
5,CCTGATGACAACTGAATGTGACCTTTTGGAGCCTAGGGAGATTAGAGTATCGGTCGA,6.26 log2 normalized intensity
6,TGGACTTTGATCCTGATGACTGCAGAGCTTGCCTAGGGAGATTAGAGTATCGGTCGA,6.16 log2 normalized intensity
7,AAAAAAAAAAATTACTGACCCTTGCACTGTGCCTAGGGAGATTAGAGTATCGGTCGA,5.45 log2 normalized intensity
8,TGCACATTCCCTCCAGCAGGGGATGCCCTTGCCTAGGGAGATTAGAGTATCGGTCGA,2.84 log2 normalized intensity
9,TAAACCTGTTTGGTATCTACTCGGCAAAACGCCTAGGGAGATTAGAGTATCGGTCGA,1.28 log2 normalized intensity
10,GACAAAGGTCATTCATGTGCAGGTTGGAATGCCTAGGGAGATTAGAGTATCGGTCGA,3.11 log2 normalized intensity
11,AGAGGACAGAAGAAGGAAAAGGCCTGACCTGCCTAGGGAGATTAGAGTATCGGTCGA,1.07 log2 normalized intensity
12,TGCTGGAGATGAGGCTCAGACCTGACCTTTGCCTAGGGAGATTAGAGTATCGGTCGA,7.17 log2 normalized intensity
13,GAGGGTGGGTTCAAAGGTCAGAAAAAGCTGGCCTAGGGAGATTAGAGTATCGGTCGA,7.27 log2 normalized intensity
14,TGTTCTTTACTTCCTTTTGTTCCTGCTCTAGCCTAGGGAGATTAGAGTATCGGTCGA,1.67 log2 normalized intensity
15,GGAGAGGATGGGGACAAAGGTCAAGAAAGCGCCTAGGGAGATTAGAGTATCGGTCGA,6.33 log2 normalized intensity
16,CTGCCCTTTGGAACCTGCCCTCTGTCCCATGCCTAGGGAGATTAGAGTATCGGTCGA,4.63 log2 normalized intensity
17,AGAATGTGGTTCTTTTCATTAAATATTTAAGCCTAGGGAGATTAGAGTATCGGTCGA,0.534 log2 normalized intensity
18,AAAGCCTAGGCTCCAGGGCACTGCCCTTTGGCCTAGGGAGATTAGAGTATCGGTCGA,3.51 log2 normalized intensity
19,GTTACCTTGGGGTCAAAGTACATCCCCTAAGCCTAGGGAGATTAGAGTATCGGTCGA,7.38 log2 normalized intensity
20,GGGGACCTTTGGCCTTTACCTGTTACTTATGCCTAGGGAGATTAGAGTATCGGTCGA,4.06 log2 normalized intensity
